Results: PubChem BioAssay (Tox21)
Inconclusive results are not listed. Calls of active or inactive are those of the source. Unless noted, the call rests on the fitted dose curve; in most records, active means well fitted curve in the direction sought with a large enough effect in the repeat runs; inconclusive means weak or mixed curves; inactive means no such curve, though single readings can be large; an effect the other way counts as inactive or inconclusive.

Tests used:
[1] = qHTS assay for small molecules that induce genotoxicity in human embryonic kidney cells expressing luciferase-tagged ATAD5 (AID 651632); further: nearly all actives have a fitted effect of over 15% in size
In short: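 DMSO vehicle served as the control. HEK293T reporter cells, 16 hr at 37C, then 30 min Amplite at room temperature; ATAD5 induction is measured as luciferase activity.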

[2] = qHTS assay for small molecules that induce genotoxicity in human embryonic kidney cells expressing luciferase-tagged ATAD5 - cell viability (AID 651634; calls by dose curve; further: nearly all actives have a fitted effect of over 25% in size)
In short: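 Here HEK293T cells with the ATAD5 luciferase reporter are incubated with test compounds for 15.5 hr, and cytotoxicity is then gauged by measuring protease activity in live cells using fluorescence.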

[3] = qHTS assay for small molecule disruptors of the mitochondrial membrane potential - cell viability (AID 720634; calls by dose curve;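 further: human HepG2 liver cancer cells; series mostly up to about 83 µM; nearly all actives have a fitted effect of over 20% in size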)
In short: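 Viability of HepG2 cells is scored from ATP content by luminescence; cells are exposed to compound for 1 hr at 37 C and 5% CO2, then dosed with m-MPI dye before the CellTiter-Glo reagent.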

[4] = qHTS assay to test for compound auto fluorescence at 590 nm (red) in HepG2 cells (AID 720674)
In short: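 Red autofluorescence (Ex/Em 540/590 nm, Rose Bengal sodium equivalents) was measured in HepG2 cells, 2,000 per well in MEM plus 10% FBS, plated overnight at 37 C. Readings were taken 1 hr after adding 23 nL compound or DMSO, at 37 C and 5% CO2.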

[5] = qHTS assay to test for compound auto fluorescence at 535 nm (green) in HepG2 cells (AID 720675)
[6] = qHTS assay to test for compound auto fluorescence at 460 nm (blue) in HEK293 cell free culture (AID 720681)
In short: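 Blue fluorescence (Ex 405/Em 460 nm, triamterene-equivalent) was read immediately after pin transfer of compound or DMSO into medium (DMEM, 10% FBS) without cells.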

[7] = qHTS assay to test for compound auto fluorescence at 535 nm (green) in HEK293 cell free culture (AID 720682)
In short: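 Measurement is a direct plate read of green fluorescence (485 nm in, 535 nm out) after compound addition to serum-supplemented DMEM lacking cells, with fluorescein used to express intensities.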

[8] = qHTS assay to test for compound auto fluorescence at 590 nm (red) in HEK293 cell free culture (AID 720683)
In short: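 Red-channel autofluorescence of compounds in culture medium (DMEM, 10% FBS), no cells, measured at 540/590 nm. Rose Bengal sodium is the reference fluorophore for equivalence.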

[9] = qHTS assay to test for compound auto fluorescence at 460 nm (blue) in HepG2 cell free culture (AID 720685)
In short: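 Cell-free plates of MEM plus 10% FBS received 23 nL compound or DMSO vehicle; blue-channel (405/460 nm) intensity scored against triamterene as reference fluorophore.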

[10] = qHTS assay to test for compound auto fluorescence at 535 nm (green) in HepG2 cell free culture (AID 720686)
[11] = qHTS assay to test for compound auto fluorescence at 460 nm (blue) in HepG2 cells (AID 720687)
In short: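 Blue-channel autofluorescence (Ex/Em 405/460 nm, triamterene-equivalent) was measured after 1 hr compound exposure at 37 C, 5% CO2. Cells were HepG2, plated overnight at 37 C in MEM plus 10% FBS.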

[12] = qHTS assay to identify small molecule antagonists of the glucocorticoid receptor (GR) signaling pathway - cell viability counter screen (AID 720693); further: nearly all actives have a fitted effect of over 55% in size
[13] = qHTS assay to identify small molecule antagonists of the thyroid receptor (TR) signaling pathway (AID 743065); further: series mostly up to about 70 µM; nearly all actives have a fitted effect of over 55% in size
In short: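 Antagonism measured as loss of luciferase signal in GH3 cells stably carrying a TRE-luciferase reporter, co-treated with compound and T3 (1 nM final) for 23.5 h at 37 C. Viability was read in the same well by CellTiter-Fluor.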

[14] = system: thyroid hormone receptor (rat, GH3 cells); assay: qHTS assay to identify small molecule agonists of the thyroid receptor (TR) signaling pathway (AID 743066; calls by dose curve)
[15] = qHTS assay to identify small molecule antagonists of the estrogen receptor alpha (ER-alpha) signaling pathway - cell viability counter screen (AID 743074; calls by dose curve;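 further: HEK293 cells carrying ER-alpha-UAS-bla reporter stimulated with 17beta-estradiol; nearly all actives have a fitted effect of over 45% in size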)
[16] = qHTS assay to identify small molecule antagonists of the estrogen receptor alpha (ER-alpha) signaling pathway using the BG1 cell line - cell viability counter screen (AID 743081);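 further: compound given together with 17beta-estradiol as the ER stimulus; series mostly up to about 70 µM; nearly all actives have a fitted effect of over 45% in size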
[17] = qHTS assay to identify small molecule phospholipidosis (PLD) inducers (AID 1259344; active means well fitted curve in the direction sought with a large enough effect; an effect the other way counts as inactive or inconclusive)
In short: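 Accumulated phospholipid, stained red by LipidTOX during 24 h compound treatment of HepG2 cells at 37 C, is quantified from images as pit number and intensity, normalised per cell using Hoechst-stained nuclei.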

Aromatase (Homo sapiens) = Aromatase (Homo sapiens) (UniProt P11511); assay: qHTS assay to identify aromatase inhibitors (AID 743083); further: series mostly up to about 70 µM; nearly all actives have a fitted effect of over 55% in size
[18] = qHTS assay to identify aromatase inhibitors - cell viability counter screen (AID 743084);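 further: cells stimulated with testosterone during compound exposure; nearly all actives have a fitted effect of over 55% in size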
[19] = target: Aryl hydrocarbon receptor (Homo sapiens) (UniProt P35869); assay: qHTS assay to identify small molecule that activate the aryl hydrocarbon receptor (AhR) signaling pathway (AID 743085);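 further: HG2L7.5c1 human HepG2 liver cells with stably integrated DRE-driven firefly reporter; series mostly up to about 70 µM; nearly all actives have a fitted effect of over 15% in size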
In short: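 24 h compound exposure, 37C, HepG2-derived HG2L7.5c1 cells with DRE-responsive luciferase. Readouts: fluorescence viability, then luminescence at room temperature after 30 min.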

Measured: Potency

Aryl hydrocarbon receptor (Homo sapiens), sequence (P35869 whole entry, looked up): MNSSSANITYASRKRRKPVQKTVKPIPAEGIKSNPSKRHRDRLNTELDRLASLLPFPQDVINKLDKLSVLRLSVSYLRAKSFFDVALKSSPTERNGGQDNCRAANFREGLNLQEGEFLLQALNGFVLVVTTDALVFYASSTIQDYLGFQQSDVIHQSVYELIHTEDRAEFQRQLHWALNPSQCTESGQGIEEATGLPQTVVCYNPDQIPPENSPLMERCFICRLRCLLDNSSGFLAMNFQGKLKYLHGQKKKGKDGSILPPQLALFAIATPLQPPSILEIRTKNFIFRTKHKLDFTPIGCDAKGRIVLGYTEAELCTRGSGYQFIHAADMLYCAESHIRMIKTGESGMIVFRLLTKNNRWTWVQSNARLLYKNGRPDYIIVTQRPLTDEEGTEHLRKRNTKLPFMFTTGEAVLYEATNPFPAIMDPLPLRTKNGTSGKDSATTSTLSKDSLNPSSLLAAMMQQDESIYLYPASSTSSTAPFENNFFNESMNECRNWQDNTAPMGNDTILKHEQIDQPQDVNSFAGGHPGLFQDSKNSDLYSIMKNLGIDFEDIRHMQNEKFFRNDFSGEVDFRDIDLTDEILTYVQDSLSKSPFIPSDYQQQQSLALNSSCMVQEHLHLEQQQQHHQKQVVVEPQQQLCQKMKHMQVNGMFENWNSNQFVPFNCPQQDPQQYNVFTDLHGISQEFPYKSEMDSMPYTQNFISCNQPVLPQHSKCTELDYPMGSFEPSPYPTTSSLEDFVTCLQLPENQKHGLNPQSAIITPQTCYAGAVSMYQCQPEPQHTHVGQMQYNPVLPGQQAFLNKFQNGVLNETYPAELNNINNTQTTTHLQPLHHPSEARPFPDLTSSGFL
Aromatase (Homo sapiens), sequence (P11511 whole entry, looked up): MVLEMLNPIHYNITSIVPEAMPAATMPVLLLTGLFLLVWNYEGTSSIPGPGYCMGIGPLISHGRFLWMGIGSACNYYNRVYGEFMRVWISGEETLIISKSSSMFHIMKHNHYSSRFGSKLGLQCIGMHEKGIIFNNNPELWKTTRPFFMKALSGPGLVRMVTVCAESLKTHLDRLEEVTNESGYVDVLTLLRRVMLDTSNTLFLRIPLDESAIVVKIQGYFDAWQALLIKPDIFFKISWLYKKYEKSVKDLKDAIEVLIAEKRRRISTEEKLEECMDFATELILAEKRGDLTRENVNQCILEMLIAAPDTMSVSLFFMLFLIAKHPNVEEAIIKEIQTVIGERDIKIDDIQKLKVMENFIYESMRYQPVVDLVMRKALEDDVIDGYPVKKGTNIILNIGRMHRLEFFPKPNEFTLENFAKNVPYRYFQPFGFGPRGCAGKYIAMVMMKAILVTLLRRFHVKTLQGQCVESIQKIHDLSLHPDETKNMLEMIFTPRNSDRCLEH

CCCCNCC(O)c1ccc(O)cc1 (stereo not drawn)
not listed: Aromatase (Homo sapiens) | [18] | [19]
inactive: all other assays above

COc1ccc2c(c1)C13CCCC[C@@H]1C(C2)N(C)CC3 (stereo partly drawn)
not listed: [13]
inactive: all other assays above

O=C1CCCCC1CN1CCCCC1 (stereo not drawn)
not listed: [5]
inactive: all other assays above

C[N+]1([O-])[C@@H]2CC(OC(=O)[C@H](CO)c3ccccc3)C[C@H]1[C@@H]1O[C@@H]12 (stereo partly drawn)
inactive: all assays above

c1csc(C2(N3CCCCC3)CCCCC2)c1
inactive: all assays above

O=C(CCl)c1ccc(Oc2ccc(C(=O)CCl)cc2)cc1
inactive: all assays above

CNc1ccc(C(=O)CC(O)CCC(C)C2OC(=O)CC(O)CC(=O)CC(O)CC(O)CC(O)CC(O)CC3(O)CC(O)C(C(=O)OC)C(CC(O[C@@H]4O[C@H](C)[C@@H](O)[C@H](N)[C@@H]4O)/C=C/C=C/C=C/C=C/C=C/C=C/C=C/C2C)O3)cc1 (stereo partly drawn)
not listed: [5] | [13]
inactive: all other assays above
